From PubChem
Pf growth 48h = Primary qHTS for delayed death inhibitors of the malarial parasite plastid, 48 hour incubation | P. falciparum luciferase growth in erythrocytes, 48 h | Potency, µM (series often up to 28.7 µM), for inactives: at the top dose activity change, negative = inhibition, most hits filed as inhibitors | 310,000 tested, 5.9% active; note: potency is the fitted concentration of half-maximal effect; % is set by controls: 0 for no effect and ±100 for the full control effect
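First compound was added to culture medium, then infected red cells at 0.1% parasitemia and 2% hematocrit (final). After incubation at 37 C under 5% CO2, luciferase detection reagent was dispensed and light output recorded.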
Shiga inhibitor = A qHTS for Small Molecule Inhibitors of Shiga Toxin; inhibition, % at 38.7 µM; Vero cells, Shiga toxin protein synthesis inhibition reporter; 290,000 tested, 9.2% active; in the data active = inhibition mostly above about 28%, no sharp cut-off; inactive = mostly below about 43%; note: 0% is about no effect
AMA1-RON2 inh = qHTS for Inhibitors of AMA1-RON; Towards Development of Antimalarial Drug Lead: Primary Screen. AlphaScreen AMA1-biotinylated RON2 peptide binding. Potency, µM (series often up to 58.2 µM), without a hit: at the highest dose activity change, negative = inhibition, usual class: inhibitors. 360,000 tested, 0.2% active. AID 720542, 2013;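 note: potency is the fitted concentration of half-maximal effect; 0% = vehicle wells and -100% = peptide control; nearly all actives have a fitted effect of over 45% in size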
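AMA1 (3D7) with his tag at 25 nM final met compounds first, then biotinylated RON2 peptide at 25 nM; detection used donor plus acceptor beads, 10 µg/mL apiece, read by AlphaScreen after 30 min at room temperature.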
Cycloheximide cs = Cycloheximide Counterscreen for Small Molecule Inhibitors of Shiga Toxin | cell reporter, cycloheximide protein synthesis inhibition counterscreen | max response, % | 300,000 tested, 12% active | AID 2314, 2010; in the data active = max response mostly above about 13%, no sharp cut-off; inactive = mostly below about 14%; note: read at 38.3 µM for the half of the compounds with a filed dose; 0% is about no effect
HCV inhibitor = qHTS Assay for Inhibitors of Hepatitis C Virus (HCV); Potency, µM (series often up to 41.8 µM), without a hit: at the top dose activity change, negative = inhibition, most hits filed as inhibitors; Huh7.5.1 HCVcc-Cre infection, luciferase reporter, 44 h; 340,000 tested, 3.4% active; note: potency is the fitted concentration of half-maximal effect; % is set by controls: 0 for no effect and ±100 for the full control effect
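Antiviral activity was scored by luciferase reporter output from cells infected with HCVcc-Cre (~0.5 moi) in presence of compound, 44 h infection period, cells seeded 1,000/well 4 h prior.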
Pf growth 96h = Primary qHTS for delayed death inhibitors of the malarial parasite plastid, 96 hour incubation. P. falciparum luciferase reporter growth, 96 h. Potency, µM (top dose mostly 28.7 µM), without a hit: at the highest dose activity change, negative = inhibition, hits mostly inhibitors. 320,000 tested, 6.9% active. AID 504834, 2011; note: potency is the fitted concentration of half-maximal effect; % is set by controls: 0 for no effect and ±100 for the full control effect
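Two-generation exposure (96 h) targets delayed-death phenotype. Reporter parasites carrying integrated firefly luciferase, in red cells at 2% hematocrit and 0.05% parasitemia final, kept at 37 C, 5% CO2; luminescence loss indicates inhibition.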
The depositor's hits bear a star; ? = inconclusive; nt = no result given; ! = not confirmed by another sample; [ ] = another dose, or the depositor's remark. Shown are actives, neighbours in structure and some others; about 21% of the full set was active somewhere. Unless noted, calls come from the whole dose curve; as a rule, active = well fitted curve in the direction sought with a large enough effect; inconclusive = small, poorly fitted or top-dose-only effect, or another doubt; inactive = no such curve, though single readings can be large; an effect the other way counts as inactive or inconclusive.

SMILES	Pf growth 48h	Shiga inhibitor	AMA1-RON2 inh	Cycloheximide cs	HCV inhibitor	Pf growth 96h
NC(=O)c1ccc(NC(=O)c2ccc(COc3ccccc3Br)cc2)cc1	19%	nt	9%	nt	-2%	48%
CCCCCCN1C[C@H](O)[C@@H](n2cc(C3CC3)nn2)C[C@@H]1c1ccc(OC)cc1	nt	nt	-6%	nt	nt	nt
CCn1ncc(Br)c1C(=O)Nc1cccc(F)c1	7%	16	-6%	13	2%	-24%
COc1ccc(O[C@H]2C=C[C@@H](c3ccccc3)O[C@@H]2CO/N=C(\C)CCC(=O)OC[C@H]2O[C@H](c3ccccc3)C=C[C@@H]2Oc2ccc(OC)cc2)cc1	2.6µM*	4	nt	-1	-5%[8.37 µM]	2.3µM*
COc1ccc(C)cc1Nc1n[n+](-c2ccccc2)c(-c2ccc(OC)c(OC)c2OC)s1	?	-8	58%	-1	10%[8.37 µM]	1µM*
Cc1cc(C)c(S(=O)(=O)Nc2cccc(/C=C/C(=O)O)c2)c(C)c1	4%	2	3%	0	8%	4%
Cc1ccc2cc(NC(=O)c3ccccc3)ccc2n1	125%	67*	-9%	47*	-28%	289%
CCOC(=O)C1=C(C)N=c2s/c(=C/c3ccc(OCC(=O)O)c(OC)c3)c(=O)n2C1c1ccc(Cl)cc1 (stereo not drawn)	nt	nt	2%	nt	0%	nt
CC1CN(c2ccnc3cc(Cl)ccc23)CC(C)O1 (stereo not drawn)	?	20	-4%	6	?	?
Cc1[nH]n(-c2ccccc2)c(=O)c1N=Nc1ccc(C(N)=O)cc1	0%	-4	-5%	-2	-8%	163%
Cc1cc(N/N=C/c2ccc(F)cc2)nc(-n2nc(C)cc2C)n1	0.33µM*	13	62%	11	2µM*	1µM*
COc1c(C)cc(Br)cc1C(=O)Nc1ccc(N2CCN(S(C)(=O)=O)CC2)cc1	8%	-4	-3%	-8	-2%	15%
O=[N+]([O-])c1ccc(C=NNc2ccccc2)cc1	nt	nt	?	nt	-6%	nt
Cc1ccc(COC(=O)c2cc(S(=O)(=O)N3CCOCC3)ccc2C)cc1	9.3µM*	nt	12%	nt	?	13µM*
O=C(c1ccncc1)N1CCN(S(=O)(=O)c2cccc(C(F)(F)F)c2)CC1	-6%	nt	-12%	nt	2%	5%
COc1ccc(F)cc1S(=O)(=O)NCc1cc(=O)n(C)c(=O)n1C	24%	-10	13%	-10	1%	-22%
COc1ccccc1C(=O)NCCSCc1ccccc1Cl	7.4µM*	32	-19%	8	?	2.9µM*
COc1ccccc1NC(=O)c1cc2ccccc2o/c1=N\O	43%	65	?	22	7%	-8%
COc1cc(CNCCc2ccc(S(N)(=O)=O)cc2)ccc1OCC(=O)N1CCCCC1	5%	-12	-1%	-3	-2%	4.1µM*
Cc1ccc(C(O)c2ncc(-c3ccccc3C(F)(F)F)[nH]2)cc1F (stereo not drawn)	nt	nt	5%	nt	nt	nt
O=C(Nc1nnc(Cc2c[nH]c3ccccc23)s1)c1ccc(Cl)cc1Cl	10%	35*	-11%[2.32 µM]	17*	0%	-16%
COCCn1c(N)c(N(Cc2ccccc2)C(=O)c2ccc(-c3ccc(Cl)cc3)o2)c(=O)[nH]c1=O	?	nt	-15%	nt	-3%	-14%
O=C(NC1CCN(CCc2c[nH]c3ccccc23)CC1)c1ccccc1	15µM*!	-11	1%	5	-10%	12µM*
O=C(COC(=O)C1CC1)Nc1ccc(S(=O)(=O)N2CCOCC2)cc1	nt	nt	-21%	nt	13%	nt
COc1cccc(NCc2cc(=O)oc3cc(C)c(C(C)C)cc23)c1	?	2	-12%	5	10µM*	?
SMILES	Pf growth 48h	Shiga inhibitor	AMA1-RON2 inh	Cycloheximide cs	HCV inhibitor	Pf growth 96h
Cc1ccc(Nc2nc3ccccc3s2)c(C)c1	265%	94*	-22%	47*	-4%	186%
O=C(NCCCN1CCN(CCCNC(=O)c2cccc(Cl)c2)CC1)c1cccc(Cl)c1	?	-7	14%	-6	?	12µM*
COc1ccc(CC(=O)Oc2ccccc2Cl)cc1S(=O)(=O)N1CCOCC1	2%	nt	-3%	nt	6%	0%
COCCCN1C(=O)C(=O)/C(=C(/O)c2ccc(S(=O)(=O)N3CCOCC3)cc2)C1c1cccc(Cl)c1 (stereo not drawn)	9%	-6	-3%	-3	22%	-2%
CCN(CC)S(=O)(=O)c1ccc(N2CCCCC2)c(NC(=O)C2CCN(C(=O)c3ccc(F)cc3)CC2)c1	12µM*	nt	1%	nt	?	9.3µM*
CCN(CC)S(=O)(=O)c1ccc(Cl)c(C(=O)NCC2CCCO2)c1 (stereo not drawn)	-5%	30	3%	-6	18%	10µM*
COc1ccc(-c2nc(-c3ccccn3)no2)cc1	-81%	-19	13%	-9	-22%	59%
COc1ccc(NC(=S)Nc2ccc(N)c([N+](=O)[O-])c2)cc1	21%	42	-2%	21*	-2%	nt
CC(C)(C)c1ccc(C(=O)c2c[nH]c(C(=O)NCC3CCCO3)c2)cc1 (stereo not drawn)	?	22	0%	22*	-24%	?
CCc1noc(C)c1C(=O)N1CCC(CCC(=O)Nc2cccc(C)c2)CC1	-21%	5	5%	5	?	-23%
COC(=O)[C@@]12C[C@@H](CC(=O)N3CCCCC3)C(=O)N(Cc3ccccc3)C1=CCC(C)(C)C2	nt	nt	-10%	nt	nt	nt
CCCCC(=O)Nc1sc2c(c1C(N)=O)CCC2	80%	45*	1%	32*	-28%	nt
COc1ccc(NS(=O)(=O)c2cccc(NC(=O)C3=NN(c4ccccc4)C(=O)CC3)c2)cc1	?	-12	-13%	15	-14%	7.4µM*
CCOc1ccc(-n2c(N)c(C(=O)N3CCN(C)CC3)sc2=S)cc1	9%	-6	-8%	-4	-2%	?
OCC1(CCOc2ccccc2)CCN(Cc2ccccc2C(F)(F)F)CC1	22%	-4	-7%	-1	6%	8.3µM*
Cc1ccc(O)c(NC(=O)c2ccc3c(c2)C(=O)N(CC(C)C)C3=O)c1	44%	nt	14%	33*	11%	?
O=C(/C=C/c1ccccc1)Nc1cccc(C(=O)N2CCCCC2)c1	nt	nt	-3%	nt	?	nt
CC1CCc2c(C(=O)NCc3ccccn3)csc2C1 (stereo not drawn)	33%	161*	64%	65*	15%	?
CCNC(=O)NC(=O)C(C)Sc1nc2ccccc2c(=O)n1-c1cccnc1 (stereo not drawn)	1µM*	-2	5%	-3	12%	0.93µM*
CCCOc1ccc(N2C(=O)CC(N(O)c3ccccc3)C2=O)cc1 (stereo not drawn)	51%	113*	-14%	20	-3%	47%
CCN(CC)c1nc(-c2ccccn2)nc(-c2ccccc2)c1C#N	?	-5	45%	-4	6.3µM*	4.1µM*
